Hit rate of the full screen: of about 39,000 compounds, about 3,300 (8.5%) were called active. What follows is part of a selection rich in actives, with near analogues and random picks from the rest.
tested on: HepG2; assay: cytotoxicity call (relative viability < 0.9); conditions: 10 µM

| Compound | cytotoxicity call |
| --- | --- |
| O=C(ON1C(=O)CCC1=O)c1ccccc1 | inactive |
| C[C@@H]1CCCCO[C@H](CN(C)C(=O)NC2CCCCC2)[C@@H](C)CN([C@@H](C)CO)C(=O)c2cc(NC(=O)NC3CCCCC3)ccc2O1 | inactive |
| NNC(=O)c1cccc([N+](=O)[O-])c1 | inactive |
| C[C@@H]1CN([C@H](C)CO)C(=O)Cc2cc(NC(=O)CCC(F)(F)F)ccc2O[C@@H]1CN(C)Cc1ccc(-c2ccccc2)cc1 | active |
| C[C@H]1CN([C@@H](C)CO)C(=O)c2cccc(NC(=O)Nc3ccc4c(c3)OCO4)c2O[C@H]1CN(C)Cc1ccc(C(F)(F)F)cc1 | inactive |
| C[C@@H]1CN([C@@H](C)CO)S(=O)(=O)c2ccc(-c3cccnc3)cc2O[C@H]1CN(C)C(=O)c1cccc(F)c1 | inactive |
| C[C@@H]1CN([C@@H](C)CO)C(=O)c2cc(N(C)C)ccc2O[C@@H](C)CCCCO[C@H]1CN(C)Cc1ccc(C(=O)Nc2ccccc2N)cc1 | inactive |
| C[C@@H]1CCCCO[C@@H](CN(C)Cc2ccc(Cl)c(Cl)c2)[C@H](C)CN([C@@H](C)CO)C(=O)c2cc(NC(=O)Nc3ccc(C(F)(F)F)cc3)ccc2O1 | active |
| Cc1ccc(S(=O)(=O)Nc2cc([C@@H](C(=O)OC(C)C)C(=O)C(F)(F)F)c(O)c3ccccc23)c(C)c1 | inactive |
| O=c1ncc(F)c[nH]1 | inactive |
| C[C@@H]1CN([C@@H](C)CO)C(=O)Cc2cc(NC(=O)NC3CCCCC3)ccc2O[C@H]1CN(C)S(=O)(=O)c1cn(C)cn1 | inactive |
| O=C(Cn1cnnn1)NC1C(=O)N2C(C(=O)O)=C(CSc3nncs3)CSC12 (centres undefined) | inactive |
| S=C(NCCCc1cnc[nH]1)NCCCN(Cc1ccc(Cl)c(Cl)c1)c1ccc(Br)cn1 | active |
| Cc1noc(C)c1NC(=O)Nc1ccc2c(c1)CC(=O)N([C@H](C)CO)C[C@@H](C)[C@@H](CN(C)Cc1ccc(C(=O)Nc3ccccc3N)cc1)O2 | inactive |
| CC(C)NC(=O)Nc1ccc2c(c1)C(=O)N([C@H](C)CO)C[C@@H](C)[C@@H](CN(C)C(=O)Nc1ccc(C(F)(F)F)cc1)OCCCC[C@@H](C)O2 | active |
| C[C@@H]1CCCCO[C@H](CN(C)S(=O)(=O)c2cn(C)cn2)[C@@H](C)CN([C@@H](C)CO)C(=O)c2cc(NS(=O)(=O)c3cccs3)ccc2O1 | inactive |
| CO/N=C1\C[C@]2(C[C@@H]3C[C@@H](C/C=C(\C)C[C@@H](C)/C=C/C=C4\CO[C@@H]5[C@H](O)C(C)=C[C@@H](C(=O)O3)[C@]45O)O2)O[C@H](/C(C)=C/C(C)C)[C@H]1C | active |
| COc1ccccc1S(=O)(=O)N(C)C[C@H]1Oc2ncc(Br)cc2C(=O)N([C@@H](C)CO)C[C@H]1C | inactive |
| C[C@@H]1CCCCO[C@H](CN(C)S(=O)(=O)c2ccccc2)[C@@H](C)CN([C@@H](C)CO)C(=O)c2cc(NC(=O)Nc3ccc4c(c3)OCO4)ccc2O1 | inactive |
| C[C@H]1CN([C@@H](C)CO)C(=O)Cc2cc(NC(=O)c3ccncc3)ccc2O[C@H]1CN(C)S(=O)(=O)c1ccc(Cl)cc1 | inactive |

| Compound | cytotoxicity call |
| --- | --- |
| C[C@H]1CN([C@@H](C)CO)C(=O)Cc2cc(NC(=O)c3ccncc3)ccc2O[C@@H]1CN(C)Cc1ccc(-c2ccccc2)cc1 | inactive |
| C[C@@H]1CCCCO[C@@H](CN(C)C(=O)CCC(F)(F)F)[C@@H](C)CN([C@H](C)CO)C(=O)c2cc(NC(=O)Nc3ccccc3)ccc2O1 | inactive |
| CC(C)=CCC[C@](C)(O[C@@H]1O[C@H](CO[C@@H]2OC[C@@H](O)[C@H](O)[C@H]2O)[C@@H](O)[C@H](O)[C@H]1O)[C@H]1CC[C@]2(C)[C@@H]1[C@H](O)C[C@@H]1[C@@]3(C)CC[C@H](O[C@@H]4O[C@H](CO)[C@@H](O)[C@H](O)[C@H]4O)C(C)(C)[C@@H]3CC[C@]12C | inactive |
| COc1ccccc1[C@@H](NC(=O)C1CCN(CCn2cnc3c2c(=O)n(C)c(=O)n3C)CC1)c1ccccn1 | inactive |
| COc1ccc(NC(=O)N(C)C[C@H]2Oc3ncc(C#C[C@H](C)O)cc3C(=O)N([C@@H](C)CO)C[C@H]2C)cc1 | inactive |
| C[C@@H]1CN([C@@H](C)CO)C(=O)Cc2cc(NC(=O)Nc3ccc(C(F)(F)F)cc3)ccc2O[C@@H]1CN(C)C(=O)Nc1ccc(C(F)(F)F)cc1 | active |
| C[C@@H]1CN([C@H](C)CO)C(=O)CCCn2nncc2CO[C@@H]1CN(C)C(=O)Nc1ccnc(N2CCOCC2)c1 | inactive |
| Cc1ccc(S(=O)(=O)Nc2cccc3c2O[C@H](CN(C)S(=O)(=O)c2c(C)noc2C)[C@@H](C)CN([C@H](C)CO)C3=O)cc1 | inactive |
| NCCN1CCO[C@@H](CC(=O)Nc2cc(Cl)cc(Cl)c2)C1=O | inactive |
| C[C@@H]1CN([C@@H](C)CO)C(=O)c2cc(NC(=O)CCN3CCOCC3)ccc2O[C@H]1CN(C)C(=O)Nc1ccc(F)cc1 | inactive |
| COc1cccc(OC)c1C(=O)NN | inactive |
| CC(C)(C)[S@@+]([O-])N1Cc2cc(C(=O)NCc3ccc4c(c3)OCO4)nc(-c3ccc(-c4ccccc4)cc3)c2[C@H]1CCO | inactive |
| CC(C)NC(=O)Nc1cccc2c1O[C@H](CN(C)Cc1ccc(Oc3ccccc3)cc1)[C@@H](C)CN([C@@H](C)CO)C2=O | active |
| CO[C@@H]1CN(C)C(=O)c2ccc(NS(=O)(=O)c3cn(C)cn3)cc2OC[C@@H](C)N(Cc2cccc(F)c2)C[C@@H]1C | inactive |
| C[C@@H]1CN([C@@H](C)CO)S(=O)(=O)c2ccc(Br)cc2O[C@H]1CN(C)C(=O)c1ccccc1 | inactive |
| C[C@H]1CN([C@@H](C)CO)C(=O)c2ccccc2-c2ccccc2CO[C@@H]1CN(C)Cc1ccccc1C(F)(F)F | inactive |
| CCCNC(=O)N1C[C@H](O)COC[C@H]2O[C@@H](CC(=O)N3CCN(C)CC3)CC[C@@H]21 | inactive |
| C[C@@H]1CN([C@H](C)CO)C(=O)c2cccc(NC(=O)Nc3ccc(F)cc3)c2O[C@H]1CN(C)C(=O)Nc1ccc(C(F)(F)F)cc1 | inactive |
| C[C@@H]1CN([C@@H](C)CO)C(=O)c2cccc(NS(=O)(=O)c3ccc(F)cc3)c2O[C@@H]1CN(C)S(=O)(=O)c1cccs1 | inactive |
| C#C[C@@]1(O)[C@@H](CO)O[C@@H](n2ccc(N)nc2=O)[C@@H]1O | active |

| Compound | cytotoxicity call |
| --- | --- |
| C[C@@H]1CCCCO[C@H](CN(C)Cc2ccc(C(F)(F)F)cc2)[C@@H](C)CN([C@H](C)CO)C(=O)c2cc(NC(=O)Cc3ccccc3)ccc2O1 | inactive |
| [N-]=[N+]=Nc1ccccc1C[C@]1(C(=O)N2CCCCC2)N=C(c2ccc(OCCCO)cc2)O[C@H]1c1ccccc1 | active |
| COc1ccc(C2=C(NC(=O)c3ccc(OC)cc3-c3cccc(OC)c3)C(=O)c3ccccc3C2=O)cc1 | active |
| C[C@H]1CN([C@@H](C)CO)C(=O)c2cccc(NC(=O)Nc3ccccc3)c2O[C@@H]1CN(C)Cc1ccc(C(F)(F)F)cc1 | inactive |
| COc1cc(C2c3cc4c(cc3C(OC3OC5COC(c6cccs6)OC5C(O)C3O)C3COC(=O)C23)OCO4)cc(OC)c1O (centres undefined) | active |
| COc1ccc(NC(=O)Nc2cccc3c2O[C@@H](CN(C)C(=O)Nc2ccc(C(F)(F)F)cc2)[C@@H](C)CN([C@@H](C)CO)C3=O)cc1 | inactive |
| C[C@@H]1CCCCO[C@@H](CN(C)S(=O)(=O)c2cccs2)[C@H](C)CN([C@@H](C)CO)C(=O)c2cc(NS(=O)(=O)c3cn(C)cn3)ccc2O1 | inactive |
| Cc1ccc(S(=O)(=O)Nc2ccc3c(c2)C(=O)N([C@@H](C)CO)C[C@@H](C)[C@@H](CN(C)CC2CC2)O3)cc1 | inactive |
| CCCNC(=O)N1C[C@]2(CN(C2)S(=O)(=O)c2ccc(cc2)OC)c2c(n(c3cc(ccc23)OC)C)[C@@H]1CO | inactive |
| C[C@H](CO)N1C[C@H](C)[C@H](CN(C)S(=O)(=O)c2cccs2)OCCCC[C@H](C)Oc2ccc(NS(=O)(=O)c3cn(C)cn3)cc2C1=O | inactive |
| CC[C@H]1OC(=O)[C@H](C)[C@@H](O[C@H]2C[C@@](C)(OC)[C@@H](O)[C@H](C)O2)[C@H](C)[C@@H](O[C@@H]2O[C@H](C)C[C@H](N(C)C)[C@H]2O)[C@](C)(O)C[C@@H](C)C(=O)[C@H](C)[C@@H](O)[C@]1(C)O | active |
| COc1ccc(Oc2cc(NCCC(F)(F)F)c3ncc(-c4ccc(C(=O)NC5CC5)c(C)c4)n3n2)c(F)c1F | inactive |
| O=C(Cc1ccccn1)NCC[C@H]1CC[C@H](NC(=O)CN2CCOCC2)[C@H](CO)O1 | inactive |
| CCc1cc(C(N)=O)c(N)s1 | inactive |
| CCCC[C@@H](C)/C=C(C)/C=C(\C)C(=O)NC1=C[C@@](O)(/C=C/C=C/C=C/C(=O)NC2C(=O)CCC2=O)[C@@H]2O[C@@H]2C1=O | active |
| O=C(NCc1cccc(F)c1)[C@H]1[C@H](CO)[C@H]2Cn3c(cccc3=O)[C@@H]1N2C(=O)c1cnccn1 | inactive |
| O=C(N[C@H]1CC[C@H](CCNS(=O)(=O)c2ccc(F)cc2)O[C@H]1CO)C1CC1 | inactive |
| COc1ccc(S(=O)(=O)Nc2ccc3c(c2)C(=O)N([C@@H](C)CO)C[C@H](C)[C@H](CN(C)Cc2ccc(C(F)(F)F)cc2)OCCCC[C@@H](C)O3)cc1 | inactive |
| C[C@H]1CN([C@@H](C)CO)C(=O)c2cccc(NS(=O)(=O)c3cn(C)cn3)c2O[C@H]1CN(C)S(C)(=O)=O | inactive |

From the antibiotic and cytotoxicity screens of Wong et al. (2023)
